PubChem BioAssay AID493231 (Broad Institute, 2011)
Potency and affinity values are given separately. Activity calls are given as the source filed them. No rule for the calls is given here.

biological target: Acyl-homoserine lactone acylase PvdQ (Pseudomonas aeruginosa (strain ATCC 15692 / DSM 22644 / CIP 104116 / JCM 14847 / LMG 12228 / 1C / PRS 101 / PAO1)) (UniProt Q9I194); test: P. aeruginosa PvdQ acylase inhibitors, dose response, biochemical, fluorescence, plate reader and imaging, cherry-picks (AID 493231); conditions: purified PvdQ acylase, fluorogenic substrate; series mostly up to 10 µM;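 also: more negative values mean stronger inhibition of the acylase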
Sequence (Q9I194 whole entry, looked up): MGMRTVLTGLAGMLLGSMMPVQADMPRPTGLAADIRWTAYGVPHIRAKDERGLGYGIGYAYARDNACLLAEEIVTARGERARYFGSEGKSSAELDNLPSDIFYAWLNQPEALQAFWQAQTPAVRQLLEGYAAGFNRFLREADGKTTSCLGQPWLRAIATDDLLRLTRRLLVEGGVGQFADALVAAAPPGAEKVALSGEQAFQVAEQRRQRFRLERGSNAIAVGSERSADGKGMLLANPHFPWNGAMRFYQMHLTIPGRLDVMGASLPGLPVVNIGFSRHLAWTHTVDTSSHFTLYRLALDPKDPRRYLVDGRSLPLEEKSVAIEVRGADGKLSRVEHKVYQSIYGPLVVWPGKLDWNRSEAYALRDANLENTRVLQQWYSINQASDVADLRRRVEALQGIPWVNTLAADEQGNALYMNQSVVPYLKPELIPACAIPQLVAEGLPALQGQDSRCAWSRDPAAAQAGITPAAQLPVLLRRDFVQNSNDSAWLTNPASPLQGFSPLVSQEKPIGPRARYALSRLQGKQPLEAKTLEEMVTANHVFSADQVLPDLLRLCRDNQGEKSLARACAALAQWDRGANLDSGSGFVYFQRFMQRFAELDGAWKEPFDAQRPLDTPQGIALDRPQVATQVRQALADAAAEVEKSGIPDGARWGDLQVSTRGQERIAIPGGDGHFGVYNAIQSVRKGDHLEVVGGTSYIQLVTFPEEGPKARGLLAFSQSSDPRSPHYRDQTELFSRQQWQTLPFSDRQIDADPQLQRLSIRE

outcome, inactive:
CCCc1nnc(NC(=O)Cn2cnc3ccccc3c2=O)s1
CN1C(=O)S/C(=C\c2ccc(-n3cncn3)cc2)C1=O
CC(=O)Nc1nc(-c2ccc(Cl)cc2)ns1
COCCCNC(=O)c1cc(S(=O)(=O)NCCCN2CCCC2=O)ccc1Cl
NC(=O)c1cc(Sc2ccccc2)nc2ccccc12
CC(=O)N/C(=N/c1nc(C)cc(C)n1)Nc1ccc(C)cc1C
CN=C1S/C(=C\c2ccc(SC)cc2)C(=O)N1C
O=C(Nc1nc2cc3c(cc2s1)OCO3)C1=COCCO1
Cc1cc(C(=O)OCC(=O)Nc2cc(C)on2)c2ccccc2n1
Cc1ccc(OCCn2cc(/C(N)=N/O)c3ccccc32)cc1C
Cc1cc(C)nc(NS(=O)(=O)c2ccc(NC(=O)c3ccc(N4C(=O)CCC4=O)cc3)cc2)n1
O=C1CC(c2ccccc2)Cc2nc(NC3CC3)ncc21 (stereo unspecified)
O=C(CN1C(=O)C2C3C=CC(C4CC34)C2C1=O)Oc1ccccc1 (stereo unspecified)
CC1CCCCN1C(=O)CSc1nc2ccccc2[nH]1 (stereo unspecified)
COc1ccccc1N(CC(O)Cn1ccnc1C)S(=O)(=O)c1ccccc1 (stereo unspecified)
CCSc1ccc(-c2cccc([N+](=O)[O-])c2)nn1
O=[N+]([O-])c1ccc2c(c1)Cc1cc(F)ccc1-2
C/C(CCC1CC(C)OC1=O)=N/Nc1nc(-c2ccccc2)cs1 (stereo unspecified)
NS(=O)(=O)c1ccc(N2CCOCC2)c(C(=O)NCc2cccs2)c1
COc1ccc(OC)c(C(=O)c2oc3ccccc3c2NC(C)=O)c1
CS(=O)(=O)N(CC(=O)Nc1ccccc1C(=O)N1CCOCC1)c1ccccc1
COc1ccc(CN2CCCC(C(=O)c3cccc(OC(C)C)c3)C2)cc1Cn1cccn1 (stereo unspecified)
Cc1nc(N2CCNCC2)c2c3c(sc2n1)CCCC3
Cc1ccsc1C(=O)NCCC(c1ccccc1)c1ccccc1
Cc1cc(NCCCn2ccnc2)n2nc(-c3ccc(Cl)cc3)cc2n1
O=C1C=C(c2ccccc2)OC(c2ccccc2)O1 (stereo unspecified)
N#C/C(C(=S)Nc1ccccc1)=C1/NN=C(N2CCOCC2)N1c1ccccc1
O=C(Cc1cccc(NC(=O)C2CCN(C(=O)C3CCCCC3)CC2)c1)Nc1cccc(C(=O)N2CCCCC2)c1
COc1ccccc1CNS(=O)(=O)CCNCCc1ccccc1
COc1ccc(NC(=O)C(c2cc3c(cc2[N+](=O)[O-])OCO3)N2CCN(C=O)CC2)cc1 (stereo unspecified)
COc1ccc2cc(C)c3nnc(SCC(=O)Nc4cc(OC)c(OC)cc4C(=O)O)n3c2c1
CCN1CCCC1CN(Cc1cc2ccc(C)cc2[nH]c1=O)C(=S)Nc1cccc(OC)c1 (stereo unspecified)
CCC(=O)N1N=C(c2ccc(C)o2)CC1c1ccc(N(C)C)cc1 (stereo unspecified)
CN1C(=O)/C(=C/c2ccc(O)c([N+](=O)[O-])c2)N(C)C1=S
COc1cccc(CN(C)CC(=O)NNC(=O)c2ccc(Cl)cc2)c1
Cn1c(=O)c2c(ncn2CC(=O)OCC(=O)NCc2ccc(Cl)cc2)n(C)c1=O
